Records with an inconclusive call do not appear. The source made the active and inactive calls. Unless noted, the call rests on the fitted dose curve.
Assays:
[1] = biological target: Bile acid receptor (Homo sapiens) (UniProt Q96RI1); assay: qHTS assay for small molecule antagonists of farnesoid X receptor signaling (AID 588526); further: on the % scale 0 is the no-effect control and ±100 the full control effect
How it was run: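 Concentration-response titrations were fitted to the Hill equation for half-maximal inhibition and maximal response, with data normalised to 50 uM chenodeoxycholic acid and DMSO control wells. Cells: FXR-UAS-bla HEK293T, dialyzed FBS.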

[2] = biological target: Glucocorticoid receptor (Homo sapiens) (UniProt P04150); assay: qHTS assay for small molecule agonists of glucocorticoid receptor signaling (AID 588532; active means well fitted curve in the direction sought with a large enough effect in the signal ratio, with a control signal flat; the % refers to the signal ratio;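 further: 100% = dexamethasone at 0.1 µM and 0% = DMSO only wells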); details: HeLa MMTV-bla, beta-lactamase ratio, agonist, 18 h; stronger effect = higher value; percent of dexamethasone control, DMSO zero
Glucocorticoid receptor (Homo sapiens), sequence (P04150 whole entry, looked up): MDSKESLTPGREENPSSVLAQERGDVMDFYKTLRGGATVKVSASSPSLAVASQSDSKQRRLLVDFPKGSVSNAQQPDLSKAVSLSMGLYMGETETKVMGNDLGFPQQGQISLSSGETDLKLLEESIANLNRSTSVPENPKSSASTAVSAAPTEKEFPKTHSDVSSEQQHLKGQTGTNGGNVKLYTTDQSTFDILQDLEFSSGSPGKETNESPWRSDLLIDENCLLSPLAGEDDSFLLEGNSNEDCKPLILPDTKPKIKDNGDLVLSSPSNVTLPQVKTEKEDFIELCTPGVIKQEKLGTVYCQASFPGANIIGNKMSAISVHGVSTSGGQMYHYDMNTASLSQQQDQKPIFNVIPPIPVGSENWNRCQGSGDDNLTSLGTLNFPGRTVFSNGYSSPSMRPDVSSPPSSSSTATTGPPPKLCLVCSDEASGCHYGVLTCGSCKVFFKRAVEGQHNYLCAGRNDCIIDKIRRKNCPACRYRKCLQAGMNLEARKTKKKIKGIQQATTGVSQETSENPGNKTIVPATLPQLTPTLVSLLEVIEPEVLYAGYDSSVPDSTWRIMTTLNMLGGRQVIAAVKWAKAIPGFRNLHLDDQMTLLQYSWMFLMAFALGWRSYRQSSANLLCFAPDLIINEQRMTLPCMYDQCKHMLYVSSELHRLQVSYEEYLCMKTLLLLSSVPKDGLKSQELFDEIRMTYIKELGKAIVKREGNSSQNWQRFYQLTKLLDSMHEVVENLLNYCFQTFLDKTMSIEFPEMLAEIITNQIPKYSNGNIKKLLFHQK
How it was run: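 MMTV-bla HeLa, beta-lactamase reporter; medium with 1% charcoal/dextran-stripped FBS; cpds up to 92 uM, 18 h, 37 C; CCF4 readout 460/530 nm; Hill fit → EC50, efficacy vs 0.1 uM dexamethasone = 100%.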

[3] = biological target: Glucocorticoid receptor (Homo sapiens) (UniProt P04150); assay: qHTS assay for small molecule antagonists of glucocorticoid receptor signaling (AID 588533; active means well fitted inhibition curve with a large enough effect in the signal ratio, with a control signal flat, not every such curve was filed as active; the % refers to the signal ratio;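 further: cells stimulated with 2 nM dexamethasone as agonist; on the % scale 0 is the no-effect control and ±100 the full control effect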)
How it was run: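 Antagonist-mode qHTS: compound titrations added to GRE-bla HeLa cells, then dexamethasone 2 nM final; 18 h, 37 C. CCF4 FRET fluorescence normalized to dexamethasone and DMSO; IC50 from Hill fit.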

[4] = qHTS assay for small molecule antagonists of peroxisome proliferator-activated receptor delta signaling (AID 588535; active means well fitted inhibition curve with a large enough effect in the signal ratio, with a control signal flat, not every such curve was filed as active; the % refers to the signal ratio;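 on max response: cells co-treated with a PPAR-delta agonist as stimulator during compound exposure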); details: HEK293T PPARd-UAS-bla, beta-lactamase FRET ratio, 18 h; 460 nm channel
How it was run: (§1)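 Reporter: UAS-bla under PPAR-delta response element, HEK293T host. Medium: 2% charcoal/dextran FBS. Dosing: titration, 18 hrs, 37 C. Detection: CCF4, 2 hrs RT, 405 ex/460 and 530 em.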

[5] = biological target: Peroxisome proliferator-activated receptor delta (Homo sapiens) (UniProt Q03181); assay: as above
Peroxisome proliferator-activated receptor delta (Homo sapiens), sequence (Q03181 whole entry, looked up): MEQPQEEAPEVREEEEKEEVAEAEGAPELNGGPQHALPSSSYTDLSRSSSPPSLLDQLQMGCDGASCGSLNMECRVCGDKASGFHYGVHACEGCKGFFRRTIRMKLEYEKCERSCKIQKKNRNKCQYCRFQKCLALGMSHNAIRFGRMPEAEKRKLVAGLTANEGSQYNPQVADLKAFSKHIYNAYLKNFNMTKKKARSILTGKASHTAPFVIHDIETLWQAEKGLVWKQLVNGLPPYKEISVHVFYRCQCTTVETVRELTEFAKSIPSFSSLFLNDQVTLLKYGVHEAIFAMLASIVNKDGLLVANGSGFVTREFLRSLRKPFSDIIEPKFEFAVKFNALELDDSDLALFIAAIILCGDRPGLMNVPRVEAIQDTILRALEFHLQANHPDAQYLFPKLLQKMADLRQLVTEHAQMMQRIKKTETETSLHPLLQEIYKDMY
How it was run: as §1

[6] = biological target: Peroxisome proliferator-activated receptor gamma (Homo sapiens) (UniProt P37231); assay: qHTS assay for small molecule agonists of peroxisome proliferator-activated receptor gamma signaling (AID 588536; active means well fitted curve in the direction sought with a large enough effect in the signal ratio, with a control signal flat, not every such curve was filed as active; the % refers to the signal ratio;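 further: 0% = DMSO basal wells and 100% = rosiglitazone at 2 µM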)
Peroxisome proliferator-activated receptor gamma (Homo sapiens), sequence (P37231 whole entry, looked up): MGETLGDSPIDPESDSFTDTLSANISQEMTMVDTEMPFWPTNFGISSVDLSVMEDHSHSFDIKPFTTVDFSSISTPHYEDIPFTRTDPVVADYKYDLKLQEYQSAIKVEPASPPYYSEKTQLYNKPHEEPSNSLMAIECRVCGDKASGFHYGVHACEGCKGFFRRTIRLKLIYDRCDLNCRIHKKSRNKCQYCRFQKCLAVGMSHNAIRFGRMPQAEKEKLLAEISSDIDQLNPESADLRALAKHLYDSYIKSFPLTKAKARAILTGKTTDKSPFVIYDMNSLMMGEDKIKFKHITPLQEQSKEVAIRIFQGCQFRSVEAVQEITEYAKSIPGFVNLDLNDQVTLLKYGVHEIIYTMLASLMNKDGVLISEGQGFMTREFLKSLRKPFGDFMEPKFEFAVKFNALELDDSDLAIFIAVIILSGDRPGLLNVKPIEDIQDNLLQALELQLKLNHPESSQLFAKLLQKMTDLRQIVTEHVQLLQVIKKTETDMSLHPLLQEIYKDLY
How it was run: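 PPAR-gamma-UAS-bla HEK293 cells in medium with 1% charcoal/dextran-treated FBS were exposed to compounds for 16 h at 37 C. Beta-lactamase activity was read with CCF4 substrate (405 nm excitation, 460/530 nm emission).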

[7] = biological target: Peroxisome proliferator-activated receptor gamma (Homo sapiens) (UniProt P37231); assay: qHTS assay for small molecule antagonists of peroxisome proliferator-activated receptor gamma signaling (AID 588537; active means well fitted inhibition curve with a large enough effect in the signal ratio, with a control signal flat, not every such curve was filed as active; the % refers to the signal ratio;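 further: reporter cells co-stimulated with 50 nM rosiglitazone agonist during compound treatment; % of control where 0% means no effect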)
How it was run: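 We seeded GeneBLAzer HEK293 reporter cells at 3000 per well, allowed 6-6.5 h attachment at 37 C, then co-treated with test compound titrations and 50 nM rosiglitazone overnight (16 h). Inhibition was quantified from 460/530 nm emission ratios.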

[8] = qHTS assay for small molecule agonists of retinoid X receptor alpha signaling (AID 588544); details: HEK293T RXRa-UAS-bla, beta-lactamase reporter, 18 h; 530 nm emission;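 on activation: 0% = DMSO basal wells and 100% = reference agonist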
[9] = biological target: Retinoic acid receptor RXR-alpha (Homo sapiens) (UniProt P19793); assay: as above
Retinoic acid receptor RXR-alpha (Homo sapiens), sequence (P19793 whole entry, looked up): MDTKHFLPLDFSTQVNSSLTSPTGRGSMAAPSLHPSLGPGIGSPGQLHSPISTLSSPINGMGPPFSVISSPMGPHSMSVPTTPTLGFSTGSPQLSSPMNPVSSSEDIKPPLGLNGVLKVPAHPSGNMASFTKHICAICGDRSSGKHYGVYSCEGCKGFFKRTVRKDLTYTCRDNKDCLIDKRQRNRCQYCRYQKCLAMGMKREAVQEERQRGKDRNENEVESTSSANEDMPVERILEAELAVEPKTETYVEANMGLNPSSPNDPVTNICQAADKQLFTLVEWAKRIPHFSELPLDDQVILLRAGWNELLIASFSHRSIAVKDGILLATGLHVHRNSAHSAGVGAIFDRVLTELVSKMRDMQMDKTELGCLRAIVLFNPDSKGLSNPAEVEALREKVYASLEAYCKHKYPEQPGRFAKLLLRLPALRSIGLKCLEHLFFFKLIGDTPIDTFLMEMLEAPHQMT

[10] = qHTS assay for small molecule antagonists of retinoid X receptor alpha signaling (AID 588546; active means well fitted inhibition curve with a large enough effect in the signal ratio, with a control signal flat, not every such curve was filed as active; the % refers to the signal ratio; further: potency means the concentration at half of the fitted maximal effect); details: HEK293T RXRa-UAS-bla, beta-lactamase ratio, antagonist mode; measured here: W530 green channel, cytotoxicity proxy
How it was run: (§2)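 Beta-lactamase reporter inhibition, read as CCF4 fluorescence ratio (ex 405, em 460/530 nm) after 2 h at RT. HEK293T UAS-bla cells, 2500/well, were stimulated with 9-cis-RA at 500 or 100 nM final alongside test compound for 18 h at 37 C.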

[11] = biological target: Retinoic acid receptor RXR-alpha (Homo sapiens) (UniProt P19793); assay: as above; details: HEK293T RXRa-UAS-bla, beta-lactamase ratio, antagonist mode
How it was run: as §2

[12] = qHTS assay for small molecule agonists of the antioxidant response element (ARE) signaling pathway (AID 651741; active means well fitted activation curve with a large enough effect in the signal ratio; the % refers to the signal ratio; further: potency means the concentration at half of the fitted maximal effect; on activation: % of control where 0% means no effect)
How it was run: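 Compounds in DMSO are pinned onto HepG2 ARE-bla cells (2,000/well) that were preincubated 5 h; plates stay 16 h at 37 C, then beta-lactamase activity is detected with LiveBLAzer B/G substrate by fluorescence.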

[13] = qHTS assay for small molecule activators of the p53 signaling pathway (AID 651743; active means well fitted activation curve with a large enough effect in the signal ratio, not every such curve was filed as active; the % refers to the signal ratio; further: potency means the concentration at half of the fitted maximal effect; on activation: series mostly up to about 92 µM; % of control where 0% means no effect); details: HCT-116 p53RE-bla, beta-lactamase FRET ratio, 16 h; activation: stronger effect = higher value
How it was run: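 Cell-based beta-lactamase reporter (p53 response elements, HCT-116 background). After a 5-hour preincubation, cells received compound for 16 hours at 37 C; substrate development ran 2 hours at room temperature.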

[14] = qHTS assay for environmental chemicals that activate the Aryl hydrocarbon Receptor (AhR) signaling pathway (AID 651777; active means well fitted curve in the direction sought with a large enough effect; an effect the other way counts as inactive or inconclusive; further: % of control where 0% means no effect; nearly all actives have a fitted effect of over 15% in size); details: 1A2-DRE human hepatoma cells, luciferase, 24 h; activation: stronger effect = higher value
How it was run: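 Human hepatoma 1A2-DRE cells, stably carrying a dioxin response element and CYP1A2 promoter driving luciferase, were exposed to compounds for 24 hr at 37 C and 5% CO2. Luciferase signal was then read after 30 min One-Glo at room temperature.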

[15] = qHTS assay for small molecule agonists of the antioxidant response element (ARE) signaling pathway measured by Nrf2-dependant transcriptional activity (AID 720636; active means well fitted curve in the direction sought with a large enough effect in the repeat runs; an effect the other way counts as inactive or inconclusive; further: % of control where 0% means no effect)
How it was run: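 ARE-luc HepG2 cells carrying an Nrf2-responsive luciferase reporter were plated in medium with 1% dialyzed FBS, left 6 hr at 37 C to attach, then exposed to compound for 16 hr. Luciferase luminescence was read after ONE-Glo addition.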

[16] = qHTS assay for small molecule agonists of the antioxidant response element (ARE) signaling pathway measured by Nrf2-dependant transcriptional activity - cell viability counter screen (AID 720653; active means well fitted curve in the direction sought with a large enough effect in the repeat runs; an effect the other way counts as inactive or inconclusive; further: on the % scale 0 is the no-effect control and ±100 the full control effect); details: ARE-bla HepG2 viability, CellTiter-Glo ATP luminescence, 16 h; max response: stronger effect = lower value
How it was run: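 ARE-bla HepG2 cells (2,000/well) rested 5 hrs at 37C/5% CO2, then exposed to compounds in DMSO for 16 hrs. Viability was read in the same wells as intracellular ATP by luminescence, 30 min at room temperature after reagent addition.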

[17] = qHTS assay for cell viability of HEK293 cells (AID 743288; active means well fitted curve in the direction sought with a large enough effect; an effect the other way counts as inactive or inconclusive; further: on the % scale 0 is the no-effect control and ±100 the full control effect; nearly all actives have a fitted effect of over 50% in size); details: ATP luminescence (CellTiter-Glo), 18 h; max response: stronger effect = lower value
How it was run: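 Luminescent ATP quantitation served as the viability read-out. Cells (parental HEK293, 2,000/well) received compounds after at least 5 h at 37 C and were exposed for 18 h before a 30 min room-temperature reagent step.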

[18] = qHTS assay for cell viability of the p53RE-bla HCT-116 cell line (AID 743292; active means well fitted curve in the direction sought with a large enough effect; an effect the other way counts as inactive or inconclusive; further: on the % scale 0 is the no-effect control and ±100 the full control effect; nearly all actives have a fitted effect of over 55% in size)
How it was run: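 CellSensor p53RE-bla HCT-116 cells, 4,000/well, preincubated 5 h at 37 C, then exposed to compounds in DMSO for 16 h at 37 C. Viability read as CellTiter-Glo luminescence (intracellular ATP) after 30 min at room temperature.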

[19] = biological target: Nuclear receptor subfamily 1 group I member 2 (Rattus norvegicus) (UniProt Q9R1A7); assay: qHTS assay for small molecule activators of the rat pregnane X receptor (rPXR) signaling pathway (AID 651751; call rule not given here; further: 0% is about no effect); details: rPXR reporter cells, luciferase (One-Glo), 24 h
Nuclear receptor subfamily 1 group I member 2 (Rattus norvegicus), sequence (Q9R1A7 whole entry, looked up): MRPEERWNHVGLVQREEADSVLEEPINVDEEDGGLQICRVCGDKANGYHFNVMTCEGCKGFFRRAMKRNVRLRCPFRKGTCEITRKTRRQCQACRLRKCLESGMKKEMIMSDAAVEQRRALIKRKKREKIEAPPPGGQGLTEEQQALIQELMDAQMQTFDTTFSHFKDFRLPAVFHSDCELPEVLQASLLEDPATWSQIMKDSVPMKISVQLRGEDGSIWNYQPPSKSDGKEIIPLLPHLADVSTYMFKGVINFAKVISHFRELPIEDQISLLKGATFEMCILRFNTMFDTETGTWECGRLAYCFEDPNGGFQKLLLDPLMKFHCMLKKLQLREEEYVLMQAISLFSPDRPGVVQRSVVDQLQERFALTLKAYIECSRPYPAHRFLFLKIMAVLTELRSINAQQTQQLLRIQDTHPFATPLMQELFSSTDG

[20] = qHTS assay for small molecule activators of the human pregnane X receptor (PXR) signaling pathway (AID 720659; call rule not given here; further: 0% is about no effect)
[21] = biological target: Vitamin D3 receptor (Homo sapiens) (UniProt P11473); assay: qHTS assay for small molecule antagonists of vitamin D receptor signaling (AID 588541);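 further: receptor activated by calcitriol during compound treatment; series mostly up to about 77 µM; on the % scale 0 is the no-effect control and ±100 the full control effect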
Vitamin D3 receptor (Homo sapiens), sequence (P11473 whole entry, looked up): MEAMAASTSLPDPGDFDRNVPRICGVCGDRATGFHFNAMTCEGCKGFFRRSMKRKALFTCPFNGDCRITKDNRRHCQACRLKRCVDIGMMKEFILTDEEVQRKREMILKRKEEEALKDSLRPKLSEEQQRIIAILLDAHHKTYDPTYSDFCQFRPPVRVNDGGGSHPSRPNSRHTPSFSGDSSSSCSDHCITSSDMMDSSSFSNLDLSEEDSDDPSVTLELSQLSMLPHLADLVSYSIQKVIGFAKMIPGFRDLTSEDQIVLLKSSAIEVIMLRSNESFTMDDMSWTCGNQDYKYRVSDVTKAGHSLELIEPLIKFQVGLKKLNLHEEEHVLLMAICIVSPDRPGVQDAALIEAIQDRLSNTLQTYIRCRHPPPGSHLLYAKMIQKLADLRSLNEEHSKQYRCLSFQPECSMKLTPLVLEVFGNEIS
How it was run: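 VDR-UAS-bla HEK293T cells (2000/well, 2% charcoal-stripped FBS) were treated with titrated compounds plus 1-alpha,25-dihydroxyvitamin D3 (50 nM or 3 nM final) for 16 h at 37 C. CCF4 beta-lactamase fluorescence was read; Hill fits gave IC50.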

[22] = biological target: Vitamin D3 receptor (Homo sapiens) (UniProt P11473); assay: qHTS assay for small molecule agonists of vitamin D receptor signaling (AID 588543);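 further: 0% = DMSO basal and 100% = reference agonist control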
How it was run: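 Measured: β-lactamase reporter activity (CCF4, 405 nm excitation, 460/530 nm emission) in HEK293T VDR-UAS-bla cells after 16 h compound exposure at 37 °C. Normalization against 50 nM 1α,25-dihydroxyvitamin D3 and DMSO; Hill-fit EC50.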

[23] = biological target: Thyroid hormone receptor beta (Homo sapiens) (UniProt P10828); assay: qHTS assay for small molecule agonists of thyroid hormone receptor beta signaling (AID 588545);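 further: 0% = DMSO only and 100% = 10 nM T3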
Thyroid hormone receptor beta (Homo sapiens), sequence (P10828 whole entry, looked up): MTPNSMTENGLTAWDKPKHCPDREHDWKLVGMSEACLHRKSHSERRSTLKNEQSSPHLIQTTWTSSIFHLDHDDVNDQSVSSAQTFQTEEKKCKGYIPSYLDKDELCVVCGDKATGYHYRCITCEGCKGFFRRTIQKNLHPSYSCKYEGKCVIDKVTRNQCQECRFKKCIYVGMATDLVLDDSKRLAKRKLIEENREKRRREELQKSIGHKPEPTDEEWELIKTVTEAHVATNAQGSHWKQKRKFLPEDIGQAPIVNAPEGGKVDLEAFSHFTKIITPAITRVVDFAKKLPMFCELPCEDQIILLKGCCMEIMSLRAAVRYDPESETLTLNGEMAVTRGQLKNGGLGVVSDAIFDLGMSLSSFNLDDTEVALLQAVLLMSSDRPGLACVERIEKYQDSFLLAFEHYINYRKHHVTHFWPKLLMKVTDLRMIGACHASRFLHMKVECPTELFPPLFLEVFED
How it was run: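 Compounds were tested as agonists in TR-UAS-bla-GripTite HEK 293 cells. After 18 hrs at 37 C, CCF4 substrate was added and fluorescence read after 2 hrs at room temperature.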

[24] = biological target: Thyroid hormone receptor beta (Homo sapiens) (UniProt P10828); assay: qHTS assay for small molecule antagonists of thyroid hormone receptor beta signaling (AID 588547; active means well fitted inhibition curve with a large enough effect in the signal ratio, with a control signal flat, not every such curve was filed as active; the % refers to the signal ratio); details: TR-UAS-bla HEK293, beta-lactamase ratio, antagonist mode, 18 h
How it was run: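 TR-UAS-bla GripTite HEK293 cells in 2% charcoal/dextran FBS medium were preincubated 4 h at 37 C, given compound (0.59 nM to 92 uM) plus 0.4 nM T3 (final) for 18 h, then CCF4 for 2 h at RT; Hill fit gave IC50.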

[25] = qHTS assay for small molecule activators of the nuclear factor-kappa B (NF-kB) signaling pathway (AID 651749; active means well fitted activation curve with a large enough effect in the signal ratio; the % refers to the signal ratio; further: series mostly up to about 77 µM; % of control where 0% means no effect); details: NF-kB-bla ME-180 cells, beta-lactamase FRET ratio, 16 h; activation: stronger effect = higher value
How it was run: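 Screening used 2,000 ME-180 reporter cells per well exposed to pinned compound (23 nL) or DMSO; after 16 hr at 37C, beta-lactamase expression under NF-kB control was assessed through FRET.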

[26] = biological target: Peroxisome proliferator-activated receptor alpha (Homo sapiens) (UniProt Q07869); assay: qHTS assay for small molecule agonists of the peroxisome proliferator-activated receptor alpha (PPARalpha) signaling pathway (AID 651778; active means well fitted curve in the direction sought with a large enough effect; an effect the other way counts as inactive or inconclusive; further: % of control where 0% means no effect); details: PathHunter PPARalpha complementation, chemiluminescence, 6 h; max response: stronger effect = higher value
Peroxisome proliferator-activated receptor alpha (Homo sapiens), sequence (Q07869 whole entry, looked up): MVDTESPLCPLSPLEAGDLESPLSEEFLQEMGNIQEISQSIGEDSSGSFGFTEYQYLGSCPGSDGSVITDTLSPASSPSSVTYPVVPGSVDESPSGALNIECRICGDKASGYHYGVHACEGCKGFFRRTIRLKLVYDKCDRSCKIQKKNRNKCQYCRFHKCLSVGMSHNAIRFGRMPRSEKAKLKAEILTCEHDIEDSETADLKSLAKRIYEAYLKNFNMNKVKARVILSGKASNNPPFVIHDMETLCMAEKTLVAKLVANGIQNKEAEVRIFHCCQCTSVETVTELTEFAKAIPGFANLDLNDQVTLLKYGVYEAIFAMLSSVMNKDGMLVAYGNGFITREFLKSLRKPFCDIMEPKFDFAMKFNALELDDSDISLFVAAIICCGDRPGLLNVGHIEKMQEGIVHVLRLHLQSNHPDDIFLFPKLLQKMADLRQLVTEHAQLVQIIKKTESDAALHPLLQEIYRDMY
How it was run: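 Cells plated at 2,000/well and held overnight at 37 C, 5% CO2, then compound added by pin tool for 6 hr; after PathHunter detection reagent and 60 min at room temperature, chemiluminescence from enzyme complementation was read.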

Bile acid receptor (Homo sapiens), sequence (Q96RI1 whole entry, looked up): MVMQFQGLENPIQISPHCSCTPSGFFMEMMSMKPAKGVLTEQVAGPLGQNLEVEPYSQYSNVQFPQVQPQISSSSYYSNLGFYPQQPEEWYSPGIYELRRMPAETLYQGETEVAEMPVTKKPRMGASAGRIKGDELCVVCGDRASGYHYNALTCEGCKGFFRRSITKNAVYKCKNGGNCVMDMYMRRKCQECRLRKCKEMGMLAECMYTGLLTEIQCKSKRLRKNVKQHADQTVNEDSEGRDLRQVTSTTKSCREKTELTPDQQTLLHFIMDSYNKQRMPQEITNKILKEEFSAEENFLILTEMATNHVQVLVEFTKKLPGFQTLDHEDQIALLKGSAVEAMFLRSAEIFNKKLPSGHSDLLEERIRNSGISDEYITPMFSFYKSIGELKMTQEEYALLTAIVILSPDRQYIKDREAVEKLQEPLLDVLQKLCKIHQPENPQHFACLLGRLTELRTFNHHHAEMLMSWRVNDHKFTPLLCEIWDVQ

NC(=O)Cc1cccc2ccccc12
inactive: Potency [1] | activation [2] -1.98% | Potency [3] | Potency [5] | outcome [6] | Potency [7] | Potency [9] | max response [11] -14.7% | Potency [12] | activation [13] 1.36% | activation [14] 4.55% | Potency [15] | max response [16] -4.7% | max response [17] -7.9% | Potency [18] | max response [19] -0.261% | outcome [20]
-2.89%: max response [8]
36.8%: max response [4]
0.786%: max response [10]

Clc1nc(Cl)c(Cl)c(Cl)c1Cl
31.1%: max response [4]
-3.68%: max response [8]
active: Potency [12] 17.2 µM
-0.304%: max response [10]
inactive: Potency [3] | Potency [5] | outcome [6] | Potency [7] | Potency [21] | outcome [22] | Potency [9] | Potency [23] | max response [11] -25.7% | activity change % (negative = inhibition) [24] -13.1% | activation [13] -0.354% | activation [25] -1.8% | activation [14] -0.0238% | max response [16] -5.53% | max response [17] -14.3% | Potency [18] | max response [19] -3.08% | outcome [20]

c1ccc2c(c1)ccc1c3ccccc3ccc21
1.74%: max response [4]
inactive: Potency [5] | outcome [6] | Potency [7] | Potency [21] | outcome [22] | Potency [9] | Potency [23] | max response [11] -7.12% | activity change % (negative = inhibition) [24] 1.89% | activation [13] 0.403% | activation [25] -0.747% | max response [26] -3.59% | max response [16] -24.7% | max response [17] -7.41% | Potency [18]
-11.3%: max response [8]
-22.1%: max response [10]

CCCCCCCC/C=C\CCCCCCCC(=O)OC
-11.5%: max response [4]
inactive: activation [2] -1.79% | Potency [3] | Potency [7] | Potency [21] | outcome [22] | Potency [9] | Potency [23] | max response [11] -0.729% | activation [13] 1.64% | activation [25] -2.39% | activation [14] -0.866% | max response [26] 4.75% | Potency [15] | max response [16] -4.89% | max response [17] -6.3% | Potency [18] | max response [19] 0.29% | outcome [20]
-9.12%: max response [10]
-13.4%: max response [8]

O=[N+]([O-])c1ccc(O)cc1C(F)(F)F
-4.35%: max response [4]
active: Potency [11] 7.94 µM | Potency [12] 34.4 µM | Potency [13] 31.6 µM
6.72%: max response [10]
inactive: activation [2] -7.74% | Potency [5] | Potency [7] | Potency [21] | outcome [22] | activation [14] 14.2% | max response [26] -8.59% | Potency [15] | Potency [18] | outcome [20]

— PubChem BioAssay (NCATS)
